Bioassay records: PubChem, National Center for Advancing Translational Sciences (NCATS)
Rab9 prom act – activators of Rab9 promoter; Huh7 Rab9 promoter-luciferase reporter, luminescence, 24 h; Potency, µM (top dose mostly 9.22 µM), for the others: top-dose activation, negative = inhibition, actives largely listed as activators; hit rate 2.8% among 320,000; AID 485297; note: % of control where 0% means no effect; nearly all actives have a fitted effect of over 60% in size
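Huh7 cells stably carrying Rab9 promoter–luciferase reporter, plated 1500 cells/well, compound added after 2 h and incubated 24 h at 37 °C; luciferase luminescence then read after 10 min with detection reagent.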
ELG1 genotoxic – inducers of genotoxicity in HEK293T ELG1-luciferase cells; HEK293T ELG1-luciferase reporter, luminescence, 16 h; Potency, µM (titrated, usually from 46 µM), inactives show at the top dose activity change, positive = activation, usual class: activators; hit rate 1.3% among 330,000; note: % of control where 0% means no effect; nearly all actives have a fitted effect of over 60% in size
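Genotoxicity was scored as increased ELG1-luciferase reporter signal, measured by ONE-Glo luminescence (30 min, room temperature). Compound or vehicle exposure of the HEK293T reporter cells lasted 16 hr at 37°C.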
Luc counter – Kinase-Glo luciferase inhibition (counter-screen); Kinase-Glo luciferase, ATP luminescence, 8 min; Potency, µM (titrated, usually from 38.3 µM), for the others: at the top dose activity change, negative = inhibition, hits mostly inhibitors; hit rate 0.28% among 200,000; AID 1379; note: % is set by controls: 0 for no effect and ±100 for the full control effect; nearly all actives have a fitted effect of over 60% in size
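Compounds were added to a substrate mix at pH 7.2 (50 mM imidazole, 10 uM ATP, within the enzyme's linear range), followed by Kinase-Glo detection reagent; luminescence was measured after 8 minutes at ambient temperature.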
SMN2 splice up – enhancers of SMN2 splice variant expression. HEK293 SMN2-luciferase splicing reporter, luminescence, 30-36 h. Potency, µM (titrated, usually from 46.1 µM), without a hit: at the highest dose activity change, positive = activation, most hits filed as activators. hit rate 2.8% among 210,000. AID 1458; note: % of control where 0% means no effect; nearly all actives have a fitted effect of over 55% in size
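qHTS luciferase splicing reporter: luminescence rises when SMN2 exon 7 is included in transfected HEK293 cells. Compound exposure lasted 30-36 h at 37C, with 4.5 mM final sodium butyrate as control, followed by a ONE-Glo read.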
NPC1 prom act – NPC1 promoter activation. Huh7 NPC1 promoter luciferase reporter, 24 h. Potency, µM (doses to about 9.22 µM), inactives show at the top dose activation, hits mostly activators. hit rate 2.4% among 320,000; note: % of control where 0% means no effect; nearly all actives have a fitted effect of over 60% in size
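Stably transfected Huh7 (NPC1 promoter→luciferase), 1500 cells/well in Opti-MEM + 10% FBS, 2 h settle, then compound 24 h at 37 °C. Luminescence after 10 min with Amplite reagent.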
FLuc counter – counter-screen for miR-21 project: firefly luciferase inhibitors or activators | purified FLuc, Km substrates, luminescence inhibition | Potency, µM (top dose mostly 57.5 µM), without a hit: top-dose activity change, negative = inhibition, actives largely listed as inhibitors | hit rate 6.9% among 360,000 | AID 588342;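 note: plate controls were vehicle for no effect and reference inhibitor for full effect; nearly all actives have a fitted effect of over 55% in size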
Target sequence (P08659 whole entry, looked up): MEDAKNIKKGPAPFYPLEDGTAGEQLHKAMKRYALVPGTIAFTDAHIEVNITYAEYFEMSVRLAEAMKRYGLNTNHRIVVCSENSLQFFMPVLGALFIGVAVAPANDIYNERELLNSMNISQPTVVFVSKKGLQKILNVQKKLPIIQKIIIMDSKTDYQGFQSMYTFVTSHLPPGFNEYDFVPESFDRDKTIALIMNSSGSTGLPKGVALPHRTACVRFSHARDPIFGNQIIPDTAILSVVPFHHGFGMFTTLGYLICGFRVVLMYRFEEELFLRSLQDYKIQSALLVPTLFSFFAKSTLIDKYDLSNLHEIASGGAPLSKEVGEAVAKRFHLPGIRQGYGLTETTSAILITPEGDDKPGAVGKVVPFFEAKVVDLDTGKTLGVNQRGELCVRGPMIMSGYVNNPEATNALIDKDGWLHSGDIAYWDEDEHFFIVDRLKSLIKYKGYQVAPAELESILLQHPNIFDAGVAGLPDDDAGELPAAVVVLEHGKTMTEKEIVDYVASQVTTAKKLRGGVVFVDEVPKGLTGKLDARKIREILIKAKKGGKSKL
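Purified P. pyralis luciferase (10nM final) with 10uM D-luciferin and 10uM ATP (Km levels) in 50mM Tris acetate pH 7.5, 10mM Mg acetate, 0.01% Tween-20, 0.05% BSA; qHTS 6-point titration, ~60 µM downward; luminescence read.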
* = called active by the depositor; ? = inconclusive; . = no result shown; [ ] = another dose, or the depositor's remark. In the library only some 7.4% were active in any assay of this set; here they are far more common. Calls come from the whole dose curve; as a rule, active = well fitted curve in the direction sought with a large enough effect; inconclusive = small, poorly fitted or top-dose-only effect, or another doubt; inactive = no such curve, though single readings can be large; an effect the other way counts as inactive or inconclusive. Potency is the fitted concentration of half-maximal effect.

SMILES	Rab9 prom act	ELG1 genotoxic	Luc counter	SMN2 splice up	NPC1 prom act	FLuc counter
O=C(CSc1nc2ccccc2c(=O)[nH]1)Nc1ccc(C(=O)O)cc1	-2%	1%	-3%	10%	-9%	?
CC(C)(C)NC(=O)C(=O)N/N=C/c1ccc(F)cc1	2%	1%	-1%	5%	8%	-8%
COc1ccc(N/C=C(/C(C)=O)c2ccccc2)cc1	-9%	?	-1%	-16%	0%	0%
O=c1c2c3c(sc2nc2n1N=C(c1cccs1)CS2)CCCC3	0.63µM*	?	-6%	-23%	0.63µM*	0.19µM*
COc1cc(OC)cc(C(=O)Nc2cccc(-c3ccc(N4CCOCC4)nn3)c2)c1	?	?	.	.	?	1.5µM*
O=C1NC(=S)S/C1=C\C=C\c1ccc([N+](=O)[O-])o1	-49%	?	.	.	-43%	24µM*
CNC(=O)C1CCCN(c2nnc(C)c3c(C)n(-c4ccccc4)nc23)C1 (centres undefined)	.	.	.	.	.	-6%
Cc1ccccc1OC(=O)c1cc(-c2ccc3c(c2)OCCO3)on1	.	.	.	.	.	0.6µM*
Cc1c(Cc2ccccc2)c(=O)oc2c(C)c(OCC(=O)NCC3CCC(C(=O)O)CC3)ccc12 (centres undefined)	-2%	4%	.	.	-1%	-17%
O=C(CCC(=O)N1CC2CCCN2c2ccccc21)NCc1cccc(Cl)c1 (centres undefined)	.	.	.	.	.	-18%
Fc1ccc(Nc2ncnc3c2nc2n3CCCCC2)c(F)c1	.	.	.	.	.	21µM*
O=C(O)c1ccc(COc2ccc3c(c2)CCC3)cc1	?	9%	.	.	?	5.4µM*
Cc1ccc(-n2cccc2/C=C2/C(=N)N3C(=NC2=O)SN=C3S(C)(=O)=O)cc1	2%	0%	-2%	-15%	-1%	19µM*
COc1ccc(S(=O)(=O)NCC2CCCO2)cc1NC(=O)c1ccc(Cl)cc1 (centres undefined)	-3%	1%	.	.	4%	-2%
CCN(CC)c1ccc(-n2c(O)c(C=C3N=c4ccccc4=N3)sc2=S)cc1	0%	3%	-3%	18%	0%	-1%
O=C(CSc1ncccc1-c1nc2ccccc2[nH]1)N1CCc2ccccc21	2.8µM*	?	-13%	-38%	?	7.6µM*
Cc1cc(Cl)cc2sc(NC(=O)c3ccco3)nc12	2.2µM*	2.9µM*	.	.	?	9.5µM*
CCOc1cnc(-c2ccccc2F)o1	-3%	8%	-2%	19%	0%	17µM*
CC(C)(C)c1ccc(-c2cc(C(=O)NNC(=O)Nc3ccccc3)c3ccccc3n2)cc1	21%	?	-10%	14µM*	?	0.48µM*
O=C(Nc1cccc(NC(=O)c2ccc(-c3ccc(Br)cc3)o2)c1)c1ccccc1	3%	7%	0%	4%	13%	2.7µM*
CCCC1CCC(c2nc(-c3cccnc3)no2)CC1 (centres undefined)	?	15%	-1%	-3%	24%	24µM*
CC(C)(C)C(=O)/C=c1\[nH]c(=O)/c(=C\c2ccccc2F)s1	0%	0%	0%	-8%	0%	?
Cc1cc(=O)n2[nH]c(-c3ccc(F)cc3)nc2n1	3%	?	?	11%	19%	12µM*
COc1ccc(C(C)(C)NC(=O)C2CCC(=O)N(CCCN3CCCC3=O)C2)cc1 (centres undefined)	2%	-2%[9.26 µM]	.	.	1%	5%
CC(C)N(C)C1CCN(S(=O)(=O)c2ccc3[nH]c(=O)ccc3c2)CC1	.	.	.	.	.	-1%
SMILES	Rab9 prom act	ELG1 genotoxic	Luc counter	SMN2 splice up	NPC1 prom act	FLuc counter
Cc1ccccc1Cn1c(SCc2ccc(C(=O)NCCc3ccccc3)cc2)nc2ccncc21	.	.	.	-11%	.	-12%
CC(=O)c1ccc(S(=O)(=O)N2CCC3(CC2)CC(=O)c2ccccc2O3)cc1	-9%	1%	.	.	-5%	1%
O=C(Nc1nncs1)c1ccc2c(c1)OCO2	30%	?	.	.	23%	15µM*
Cc1ccc(/C=C/C(=O)Nc2ccc(N(C)C)cc2)o1	?	?	8%	14µM*	?	3µM*
O=C(COC(=O)c1ccc(Br)o1)NCc1ccccc1Cl	.	1%	.	.	.	.
O=C(CCc1ccccc1)Nc1ccccc1F	2.8µM*	?	-17%	16µM*	?	12µM*
CCc1ccc(OCC(=O)Nc2ccc(N3CCN(S(C)(=O)=O)CC3)cc2)cc1	9%	0%	-4%	.	0%	1%
Cc1ccc(S(=O)(=O)Nc2ccc3c(c2)OCCO3)cc1C	0%	5%	2%	.	-3%	21µM*
O=C(Nc1cccc(O)c1)c1noc2c1CCCCC2	?	?	?	10%	?	0.95µM*
Cc1c(O)ccc(-c2[nH]ncc2-c2nc3ccccc3s2)c1O	2%	-8%	-2%	4%	-2%	3%
COC(=O)c1c(-c2cccnc2)csc1NC(=O)c1ccc2c(c1)OCO2	1.6µM*	2.9µM*	.	.	2.5µM*	1.3µM*
COc1cccc(/C=C/C(=O)OCC(=O)Nc2cccc(S(=O)(=O)NC3=NCCCCC3)c2)c1	.	3%	.	.	.	.
CCOC(=O)c1c(NC2=NS(=O)(=O)c3ccccc32)sc2c1CCC(C)C2 (centres undefined)	-5%	-2%	1%	-12%	-5%	4%
O=C(Nc1ccccc1)N1CCN(CCc2ccccc2)CC1	-1%	3%	0%	7%	-1%	-2%
CSCCC(NC(=O)c1ccc(C(C)(C)C)cc1)C(=O)OCC(=O)N1CCCC1=O (centres undefined)	-1%	0%	.	.	-1%	21µM*
O=C(O)Cn1cc(/C=N/NC(=O)c2cc3cc(Br)ccc3o2)c2ccccc21	1%	1%	.	.	1%	12µM*
COc1ccccc1/C=C/C=N/n1c(-c2cc(-c3ccccc3)n[nH]2)n[nH]c1=S	13%	4%	.	.	-3%	5.4µM*
Cc1ccc(C(=O)/C=C\Nc2ccc(C)c(C)c2)cc1	1.6µM*	?	-4%	11µM*	2µM*	2.1µM*
CCOCCCNC(=O)c1ccc(-n2c(=S)[nH]c3ccccc3c2=O)cc1	-3%	-7%	2%	10%	-7%	6%
